This is part of a sample that, as a whole, favours compounds with a hit. Of some 83,000 tested, about 20% had one in any assay.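 Testing used 96-well plates and a 48-hour single-concentration exposure. Example: -40 means 40% of the starting cells died.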 Activity calls are given as the source filed them.
Each molecule was assayed on SK-OV-3 ovarian (assay: NCI-60 one-dose screen, 48 h (100 = growth as untreated, 0 = no growth, -100 = all killed)). Conditions: 10 µM unless noted.
Experimental: Growth inhibition of the SK-OV-3 human tumor cell line is measured as a screen for anti-cancer activity. Cells are grown in 96 well plates and exposed to the test compound for 48 hours. Compounds are tested at a single concentration, which is 10^-5 M for most compounds. The reported endpoint is percent growth (GI% or GIPRCNT), where numbers from 0 - 100% represent growth inhibition, and numbers from -100% - 0 represent cell death. For example, a value of 40 represents 60% growth inhibition. A value of 0 means no net growth occurred over the course of the experiment. A value of -40 indicates 40% of cells at the beginning of the experiment died by the end of the experiment. A value of -100 means all cells are dead at the end of the experiment.
NCI-60 Human Tumor Cell Lines Screen was performed using the standard one-dose NCI protocol, which is described in more detail at https://dtp.cancer.gov/discovery_development/nci-60/default.htm.
Compounds with GIPRCNT values below 10 were considered active. Activity score was based on GIPRCNT using the following formula: […]
Score is 0 for GIPRCNT values of 100 or above, 50 for GIPRCNT values of 0, and 100 for GIPRCNT values of -100.
In the case of `IP(CCCSc1n(Cc2ccc3ccccc3c2)c(-c2ccccc2)c(-c2ccccc2)[n+]1Cc1ccc2ccccc2c1)(c1ccccc1)(c1ccccc1)c1ccccc1`, the growth is reported as 29.4% (inactive).
With `Nc1c(C(=O)c2ccccc2)sc2nc(-c3cnccn3)cc(-c3cccs3)c12` the growth was 103% (inactive).
For `COc1cc(NC2=C(Cl)C(=O)c3nc(C)ccc3C2=O)cc(OC)c1`, the growth was 93.8% (inactive).
In the case of `C=CCn1c(SCC(=O)Nc2cccc(C(=O)/C=C/c3cccc([N+](=O)[O-])c3)c2)nc2ccccc2c1=O`, the growth is reported as 116% (inactive).
With `ClC(Cl)c1nc(-c2cccs2)n2nc(-c3ccccc3)cc2n1` the growth was 20.2% (inactive).
With `O=C(/C=C/c1cccc(O)c1)c1ccc(O)cc1` the growth was 112% (inactive).
`NC(=S)N/N=C(/C=C/c1cn(-c2ccccc2)nc1-c1ccc(Cl)cc1)c1cc2ccccc2oc1=O` was tested, and the growth was 85.2% (inactive).
With `Cc1ccc(-c2cc(-c3ccc(N(C)C)cc3)n3c(n2)nc2ccccc23)cc1` the growth was 81.3% (inactive).
With `COc1ccc(CCN2C(=O)CSC2=S)cc1OC` the growth was 99.1% (inactive).
With `COc1ccc(/C=C/C(=O)c2nnn(-c3ccc(C(=O)O)cc3)c2C)cc1OC` the growth was 112% (inactive).
With `O=S(=O)(NCCCNc1nccc(-n2cnc3ccccc32)n1)c1ccc(F)cc1` the growth was 85.1% (inactive).
With `COc1ccc([C@@H]2[C@@H](O)C(=O)N2c2cc(OC)c(OC)c(OC)c2)cc1Cl` the growth was 23.9% (inactive).
For `COc1cc(/C=N/n2cnc3oc(-c4ccccc4)cc3c2=N)cc(CN2CCN(C)CC2)c1O`, the growth was 91.3% (inactive).
With `O=C(/C=C/c1cn(-c2ccccc2)nc1-c1ccc(Cl)cc1)c1cc2ccccc2oc1=O` the growth was 92.7% (inactive).
In the case of `Cc1ccc(NC(=O)c2cc(/C=C/C(=O)NO)cc(C(F)(F)F)c2)cc1Nc1nccc(-c2cccnc2)n1`, the growth is reported as -38.3% (active).
With `COc1ccc2c(C3=C(c4cn(C)c5ccccc45)C(=O)NC3=O)coc2c1` the growth was 47.6% (inactive).
For `COc1cc(-c2noc(C[C@@H](NC(=O)OCc3ccccc3)C(C)C)n2)cc(OC)c1OC`, the growth was 94.5% (inactive).
In the case of `N#Cc1ccc(S(=O)(=O)Nc2ccc(-c3cnc(N)[nH]3)cc2)cc1`, the growth is reported as 106% (inactive).
With `Cc1ccc(NC(=O)c2ccc(CN3CCN(C)CC3)c(C(F)(F)F)c2)cc1Oc1ccc(-c2[nH]nc3ncnc(N)c23)cc1` the growth was 97% (inactive).
For `CCOC(=O)C1=C(C)Nc2nc3ccccc3n2C1c1ccccc1` (stereo not given), the growth was 113% (inactive).
In the case of `NC(=O)C(=Cc1ccc(Cl)cc1)C(N)=O`, the growth is reported as 117% (inactive).
With `NC(=O)N1N=C(c2cc3ccccc3oc2=O)CC1c1cn(-c2ccccc2)nc1-c1ccc(Cl)cc1` (stereo not given) the growth was 75.6% (inactive).
With `O=C(Nc1cccc(-c2nc(-c3ccc(NC(=O)c4cccs4)cc3Cl)no2)c1)Nc1ccc(NC(=O)C2CC2)c(C(F)(F)F)c1` the growth was -30.6% (active).
In the case of `COc1ccc2oc3c4[nH]c5ccccc5c4c4c(c3c2c1)C(=O)N(O)C4=O`, the growth is reported as 98.9% (inactive).
In the case of `NS(=O)(=O)c1ccc(-n2cc(CC=O)nn2)cc1`, the growth is reported as 112% (inactive).
With `CCCCCCCCNC(=O)c1ccc(Cn2c(CCCC)nc3c(N)nc4ccccc4c32)cc1` the growth was 76.1% (inactive).
For `O=C(CSc1nnc(-c2cccs2)n1-c1ccccc1)Nc1ccc(F)cc1`, the growth was 82.5% (inactive).
For `COc1ccc(N2CCN(C(=O)CSc3ccc(-c4nc5cc(C)c(C)cc5[nH]4)cn3)CC2)cc1`, the growth was 94.6% (inactive).
`CCC(CC)n1c(=O)c(SC2=NC3C(NN2)N(CC)C(=O)N3CC)c(C(=O)O)c2ccccc21` (stereo not given) was tested, and the growth was 40.6% (inactive).
In the case of `Cc1cc(NS(=O)(=O)c2ccc(-c3cnc(C4CC4)o3)cc2)ccc1I`, the growth is reported as 66.2% (inactive).
`COc1ccc(CN2C(=O)/C(=C/c3nc(CO)cs3)SC2=S)cc1` was tested, and the growth was 109% (inactive).
`Clc1ccc(-c2csc(N/N=C/c3nc4ccccc4n3C3CC3)n2)cc1` was tested, and the growth was 108% (inactive).
For `O=C(CSc1nnc(-c2ccc(Cl)cc2)n1-c1ccccc1)Nc1ccc(F)cc1`, the growth was 83.8% (inactive).
In the case of `COc1cc2c3c(n(CCCNC4CCCCC4)c(=O)c2cc1OC)-c1cc2c(cc1C3=O)OCO2`, the growth is reported as 104% (inactive).
In the case of `Oc1ccc(CSc2nnc(-c3ccccc3)n2-c2ccccc2)c2cccnc12`, the growth is reported as 9.62% (active).
`C=C(C)[C@@H]1CC[C@]2(C(=O)ON)CC[C@]3(C)[C@H](CC[C@@H]4[C@@]5(C)C/C(=C/c6ccc(Br)cc6)C(=O)C(C)(C)[C@@H]5CC[C@]43C)[C@@H]12` was tested, and the growth was 98.6% (inactive).
With `Cc1ccccc1NC1CC(=O)N(c2ccc(Cl)cc2Cl)C1=O` (stereo not given) the growth was 108% (inactive).
In the case of `COc1cc(/C=N/n2cnc3oc(-c4ccccc4)cc3c2=N)cc(CN2CCCCC2)c1O`, the growth is reported as 105% (inactive).
In the case of `O=C1/C(=C/c2ccccc2[N+](=O)[O-])Oc2ccc(O)cc21`, the growth is reported as 84% (inactive).
With `COc1ccc(OC)c([C@H]2c3[nH]c4ccccc4c3C[C@H]3C(=O)N(CCCCCCC(=O)NO)CC(=O)N23)c1` the growth was 86.2% (inactive).
